M1 ag: activates human CHRM1 receptor; 0.33% of 360,000 active; P11229; CHO-K1 hM1, Fluo-8 calcium fluorescence, agonist mode; 0% DMSO, 100% acetylcholine EC100; activation, % at 3 µM;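 active means activation above the run's mean compound activation plus 3 SD, cut at about 16% in these data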;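 further: peak over basal fluorescence ratio within a 140 s kinetic read after compound addition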
Target sequence (P11229 whole entry, looked up): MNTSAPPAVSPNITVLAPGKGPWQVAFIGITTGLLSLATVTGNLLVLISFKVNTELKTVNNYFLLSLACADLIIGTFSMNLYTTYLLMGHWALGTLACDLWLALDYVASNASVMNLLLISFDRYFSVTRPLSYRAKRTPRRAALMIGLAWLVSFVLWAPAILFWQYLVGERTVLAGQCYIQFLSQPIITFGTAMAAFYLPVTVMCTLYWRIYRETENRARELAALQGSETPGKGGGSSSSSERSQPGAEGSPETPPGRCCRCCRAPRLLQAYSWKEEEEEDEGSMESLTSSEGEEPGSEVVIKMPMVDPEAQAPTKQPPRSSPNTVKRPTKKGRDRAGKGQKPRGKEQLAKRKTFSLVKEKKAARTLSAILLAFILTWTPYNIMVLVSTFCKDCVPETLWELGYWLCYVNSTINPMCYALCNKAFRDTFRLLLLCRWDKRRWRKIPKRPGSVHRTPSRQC
CHO-K1 Ca PAM: M1 PAM counterscreen hit in parental CHO-K1 cells; activation, % at 3 µM; 0.02% of 360,000 active; ATP EC20, Fluo-8 calcium fluorescence; 0% at ATP EC20, 100% at ATP max;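 active means activation above the run cutoff, the mean activation of all test compounds plus 3 SD, cut at about 40% in these data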;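 further: peak over basal fluorescence ratio in a 140 s read after ATP addition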
M1 antag: blocks human M1 muscarinic receptor. P11229. CHO-K1 hM1, Fluo-8 calcium fluorescence, ACh EC80 antagonist. inhibition, % at 3 µM. 1.3% of 360,000 active. AID 588852;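 active means percent inhibition above its own plate's cutoff, namely the mean of that plate's compound wells plus 3 SD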;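 further: peak over basal fluorescence ratio during 140 s after agonist addition; 0% = ACh EC80 plus DMSO and 100% = DMSO alone without agonist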
CHRM1 PAM: positive allosteric modulators of human M1 muscarinic receptor; activation, % at 3 µM; CHO-K1 hM1, Fluo-8 calcium fluorescence, ACh EC20; 0% = ACh EC20, 100% = maximal ACh; AID 588819; P11229; 0.088% of 360,000 active; in the data active means activation above about 19%, passing the limit was not always enough
CHO-K1 Ca antag: M1 antagonist counterscreen hit in parental CHO-K1 cells; AID 602250; 0.6% of 360,000 active; inhibition, % at 3 µM; ATP-induced calcium, Fluo-8 fluorescence;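 active means inhibition above a per-plate cutoff, the plate's mean sample inhibition plus 3 SD, cut at about 24% in these data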;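 further: 0% = DMSO plus EC80 ATP and 100% = DMSO alone without ATP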
M1 ag parental: counter-screen for M1 agonists: effect in parental CHO-K1 cells; Fluo-8 calcium fluorescence; scaled to maximal ATP response, vehicle zero; activation, % at 3 µM; 0.48% of 360,000 active; in the data active means activation above about 15%;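 further: untransfected CHO-K1 host cells lacking M1 receptor as counterscreen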
* = called active by the depositor; / = not tested or not shown. Sampled rows, rich in hits. Any-hit rate of the full collection: about 2.3%.

SMILES	M1 ag	CHO-K1 Ca PAM	M1 antag	CHRM1 PAM	CHO-K1 Ca antag	M1 ag parental
COC(=O)c1ccc(OC(=O)CCc2cc(OC)c(OC)c(OC)c2)cc1	0	16	-4	10	-15	16*
CCN1CCN(c2ncc(C(=O)Nc3cc(Cl)ccc3OC)c3ccccc23)CC1	-5	10	58*	-23	-6	1
Cc1ccc(Nc2nc(NCc3cccs3)nc3ccsc23)c(C)c1	6	8	13	-15	8	7
COc1cccc(OC)c1C(=O)NCCOc1cc(C)cc(C)c1	1	4	-11	6	10	15*
Cc1ccc(N(C(=O)CNC(=O)c2ccco2)C(C(=O)NCC2CCCO2)c2ccccc2)cc1 (stereo unspecified)	-4	18	-9	10	-3	3
CC1CCCN(CCOCCOc2ccc(Br)cc2Cl)C1 (stereo unspecified)	-12	19	42*	-27	-9	2
CC(C)CC(=O)NC(=S)Nc1sc2c(c1C(N)=O)CCC2	1	-16	4	-9	38*	-1
COC(=O)c1ccccc1NC(=O)CCc1ccccc1	-7	-12	-9	4	24*	0
Cc1cc(/C=N/n2cnnc2)c(C)n1-c1ccc(Cl)cc1	-4	-2	-4	6	7	0
CN1CCN(S(=O)(=O)c2cccc(C(=O)NCCC3=CCCCC3)c2)CC1	-6	5	-12	13	9	1
O=C(c1ccc(Cl)c([N+](=O)[O-])c1)N1CCN(Cc2ccc3c(c2)OCO3)CC1	-12	1	-4	-4	5	16*
O=C(NCCN1CCN(c2ccccc2)CC1)Nc1ccc(Cl)cc1	-1	3	-3	2	-17	16*
c1ccc(CN2CCC(Nc3nc(-c4cccs4)nc4ccccc34)CC2)cc1	-1	21	2	8	-4	16*
C[N+]1(CC(=O)OCCCc2ccccc2)CCCCC1	-8	4	19	-11	-12	1
COC1OCC(O)C(NC(=O)N(C)N=O)C1O (stereo unspecified)	-1	22	-8	6	-11	1
Cc1ccc2cccc(NC(=S)NC(=O)c3c(Br)cnn3C)c2n1	-2	-8	19	-7	26*	0
Cc1cc(-n2cccn2)ccc1CN1CCN(CC(C)C)C(CCO)C1 (stereo unspecified)	-7	16	48*	-24	-17	1
Cc1ccccc1OCC(=O)Nc1ccc2c(c1)C(=O)N(CCC(=O)O)C2=O	8	-14	-17	26*	-5	0
CCOC(=O)c1ccc2c(c1)n(CC)c(/C=C/N(C)c1ccccc1)[n+]2CC	-9	11	19	-13	-10	1
COC(=O)C1CC(O)CN1C(=O)Nc1cccc(C(F)(F)F)c1 (stereo unspecified)	-2	-18	-3	12	29*	-1
COC(=O)c1cc(C(=O)OCC(=O)c2ccc[nH]2)cc([N+](=O)[O-])c1	-5	-22	6	2	17	0
CN1C(=O)c2cccc3c(Br)ccc(c23)C1=O	-4	16	-17	6	-12	1
CCOc1cc(C=NNC(=O)N(c2ccccc2)c2ccccc2)ccc1O	-8	9	2	-6	-3	1
CCCCCCCCCCCCN1[C@@H](CC(=O)OC)c2cc(F)ccc2S1(=O)=O	3	11	-23	32*	-17	0
COc1ccc(C(=O)C2CCCN(Cc3ccc4nonc4c3)C2)cc1F (stereo unspecified)	-5	13	14	-11	-13	2
SMILES	M1 ag	CHO-K1 Ca PAM	M1 antag	CHRM1 PAM	CHO-K1 Ca antag	M1 ag parental
CCOC(=O)C1CCCN(C(=S)Nc2ccc(OC)cc2)C1 (stereo unspecified)	57*	13	58*	-17	0	10
Cc1cccc(NC(=O)c2cc(S(=O)(=O)N3CCCCC3)c[nH]2)c1	2	14	-9	6	-9	1
Cc1nn(CC(=O)NCCc2ccco2)c(=O)c2nn(-c3ccccc3)c(C)c12	-4	14	-6	5	-10	0
Cc1ccc(-c2csc(N3CCC(NS(=O)(=O)c4ccc5c(c4)OCCO5)CC3)n2)cc1	3	13	19*	-9	18	7
COCCNC(=O)C1(C)CCCN(C(=O)c2cccc(Cl)c2)C1 (stereo unspecified)	-1	11	-10	7	1	0
O=c1c(/C=C(\O)c2ccccc2)nc2ccccc2n1-c1ccccc1	22*	13	19	-9	1	3
Brc1ccc(-c2nc3c4ccccc4ccn3c2Cc2ccccc2)cc1	-6	5	-5	1	-3	0
COc1ccc(C(=O)OCC(=O)Nc2ccc(OC(F)F)cc2)c(OC)c1	-5	-6	-2	3	25*	0
Cc1ccc(C)c(OCCn2cc(C(=O)O)c3ccccc32)c1	-1	14	0	-5	-7	5
COC(=O)c1cc(OC(=O)CCc2ccc(OC)c(OC)c2)cc(C(=O)OC)c1	-5	10	-12	8	-10	2
COc1ccc(NC(=O)N[C@@H](Cc2ccccc2)C(=O)NN)cc1	-3	25	-15	9	-8	1
CC1(C(=O)Nc2cnc3ccccc3c2)CCN1Cc1ccc2ccccc2c1 (stereo unspecified)	-6	31	13	-12	-14	3
CCOc1ccccc1N(CC)C(=O)c1cc2c(s1)-c1ccccc1S(=O)(=O)C2	-9	13	-6	-1	-3	0
OCCC1CN(Cc2ccsc2)CCN1C1CCCC1 (stereo unspecified)	-7	4	43*	-2	-16	1
CCCCN1C(=O)/C(=C/C=C2\Oc3ccccc3N2CC)SC1=S	28*	2	43*	-8	22	15*
CCCCc1nc(NCCN2CCOCC2)c(C#N)c2c1COC(C)(C)C2	2	-6	-20	13	25*	0
Cc1cccc(N(C(=O)CNC(=O)c2ccco2)C(C(=O)NCC2CCCO2)c2ccccc2)c1 (stereo unspecified)	-3	-7	23*	-18	16	5
Cn1c(-c2ccc3c(c2)OCO3)cnc1NCc1cccc(Cl)c1	-5	9	74*	-21	0	1
